Test results as given in ChEMBL document CHEMBL1157539, “Thousands of chemical starting points for antimalarial lead identification” (Nature, 2010).

Legend:
Type in all cases: functional
[1] = tested on: Plasmodium falciparum; assay: GSK_TCMDC: Inhibition of Plasmodium falciparum 3D7 in whole red blood cells, using parasite LDH activity as an index of growth. Test compounds present at 2uM
[2] = tested on: Plasmodium falciparum; assay: GSK_TCMDC: Inhibition of Plasmodium falciparum Dd2 in whole red blood cells, using parasite LDH activity as an index of growth. Test compounds present at 2uM
[3] = tested on: HepG2; assay: GSK_TCMDC: Percent inhibition of human HepG2 cell line. Test compounds present at 10uM.

| SMILES | Inhibition [1] [%] | Inhibition [2] [%] | Inhibition [3] [%] |
| --- | --- | --- | --- |
| Cc1c(Cl)cccc1S(=O)(=O)N1CCCCC(c2ccc(C(F)(F)F)cc2)=N1 | 86 | 91 | 15 |
| O=C(O)C(F)(F)F.OCC1CCN(Cc2ccc(-c3cccc(-c4nc5cc(F)ccc5[nH]4)c3)cc2)CC1 | 100 | 25 | 14 |
| Fc1ccc2[nH]ccc(=NN=Cc3ccccc3Cl)c2c1 | 100 | 39 | 3 |
| O=C(/C=C/c1ccc(Cl)c(Cl)c1)NCCCCCN1CCC(NC(=O)Nc2ccc(F)c(F)c2)CC1 | 99 | 4 | 24 |
| Cc1cccc(C(=O)N2CCN(Cc3cccc(NC(=O)c4cccs4)c3)CC2)c1.O=C(O)C(F)(F)F | 95 | 95 | 5 |
| CCOc1ccc(-c2nonc2NC(=O)c2ccc(OC(C)C)cc2)cc1OCC | 100 | 100 | 13 |
| COCCCNC(=O)c1ccc(O)c(-c2cc(Cl)cc(Cl)c2)c1 | 94 | 34 | 22 |
| CCOc1cc(C)ccc1N1CCN(CCCCNC(=O)c2ccc(NC(=O)c3ccc(Cl)cc3)cc2)CC1.Cl | 100 | 46 | 19 |
| C=CCn1c(SCc2c(C)noc2C)nc2scc(-c3cccs3)c2c1=O | 88 | 34 | 13 |
| COc1ccc(F)cc1-c1ccccc1CNC(=O)c1cnn(-c2ccc([N+](=O)[O-])cc2)c1C(F)(F)F | 89 | 75 | 0 |
| CCC(C)(C)c1ccc2nc(N)nc(N)c2c1C | 91 | 82 | 62 |
| COc1ccccc1CNC(=O)c1cc(C2CC2)nc2c1cnn2C(C)C | 94 | 92 | 47 |
| O=C(O)C(F)(F)F.O=S(=O)(c1ccccc1)n1ccc2cc(Nc3ncnc4cc(C#C[C@H]5CCCN5)sc34)ccc21 | 85 | 56 | 50 |
| O=C(NC1CCN(Cc2ccc(O)cc2)CC1)c1ccc(Cl)c(Cl)c1.O=C(O)C(F)(F)F | 95 | 3 | 1 |
| COc1ccc2nccc([C@@H](O)CN3CCC(NCc4cc5cc(C)ccc5s4)CC3)c2c1.O=C(O)C(=O)O | 92 | 74 | 13 |
| O=C(CSc1nccn1C1CCCC1)Nc1cc(C(F)(F)F)ccc1Cl | 96 | 94 | 0 |
